Reference: PubChem BioAssay (NCATS)
Results filed as inconclusive are left out. Unmarked numbers belong to inactive results. Active and inactive are the calls of the source. Calls follow the shape of the dose curve; as a rule, active = well fitted inhibition curve with a large enough effect; inconclusive = small, poorly fitted or top-dose-only effect; inactive = flat fitted curve, though single readings scatter.

The compounds below were run against Glutathione peroxidase 1 (Homo sapiens) (UniProt P07203) (assay: Primary qHTS Assay for Inhibitors of Recombinant Selenoprotein Glutathione Peroxidase 1 (GPX1) (AID 1845191; also: nearly all actives have a fitted effect of over 65% in size)). Settings: recombinant GPX1, GR-coupled NADPH fluorescence, 15 min; series mostly up to 48.8 µM; activity, negative = inhibition: at the top concentration.
Description: Assay Provider: Elias S.J. Arner MD PhD.
Department of Medical Biochemistry and Biophysics
Karolinska Institutet, Solna, Stockholm, Sweden
Selenoprotein glutathione peroxidases (GPX), like the ubiquitously expressed GPX1 and the ferroptosis modulator GPX4, enact their antioxidant activities by reducing hydroperoxides using glutathione. […] GPX1 and GPX4 inhibitors have thus shown promise as anti-cancer agents. Existing inhibitors are often promiscuous, or modulate GPX activity only indirectly, so novel direct inhibitors identified through screening against GPX1 and GPX4 could be valuable. Here, we developed optimized glutathione reductase (GR)-coupled GPX assays for the biochemical high-throughput screen (HTS) of almost 12,000 compounds with known mechanisms of action. Initial hits were triaged using a GR counter-screen, assessed for isoform specificity using a separate GPX2 assay, and were assessed for general selenocysteine-targeting activity using a thioredoxin reductase (TXNRD1) assay. With this suite of assays, we identified novel GPX1/GPX2- and GPX4-specific inhibitors and can here present a validated pipeline for future discovery research for selenoprotein-targeting agents.
SEQUENCE No. (e.g., 1, 2, 3, etc.); […] (e.g., Cells, Incubation, Reagent, etc.); VALUE; DESCRIPTION.
1; Reagent 1; 3 uL; GPx1 enzyme or no enzyme control in 1536-well, black, solid Greiner assay plate.
2; Compound; 25 nL; Kalypsis pin tool (Wako USA) equipped with a 1536-well pin head.
3; Incubation; 30 min; room temperature.
4; Reagent 2; 1 uL; 10 nM GPX1, 1 mM GSH, 0.5 mM CHP, 0.5 mM NADPH, 100 nM GR, 0.01% BSA substrate
5; Detection; Fluorescence; ViewLux microplate reader, excitation 340 nm and emission 450 nm.
6; Incubation; 15 min; room temperature.
7; Detection; Fluorescence; ViewLux microplate reader, excitation 340 nm and emission 450 nm.
NOTES (numbers refer to Sequence numbers above)
1. 3 uL of 16.66 nM GPX1 and 0.016% BSA in assay buffer (50 mM Tris-HCl, 2 mM EDTA (pH 7.5), 150 mM NaCl) was added to columns 3-48 of 1536-well assay plates using a BioRAPTR Flying Reagent Dispenser (Let's Go Robotics (LGR), Carlsbad, CA). A no-enzyme control (0.01% BSA in TES assay buffer) was added to columns 1-2.
2. 25 nL of test compounds and DMSO controls were added to each well with a pin tool (Kalypsys).
3. The assay plates were incubated for 30 minutes at room temperature.
4. 1 uL of master mix (500 nM glutathione reductase (GR), 5 mM reduced glutathione (GSH), 2.5 mM NADPH in assay buffer) was added. 1 uL of cumene hydroperoxide (CHP) ([2.5 mM] in 50% EtOH) was then added within 5 minutes to initiate the reaction. Final concentrations were: 10 nM GPX1, 1 mM GSH, 0.5 mM CHP, 0.5 mM NADPH, 100 nM GR, 0.01% BSA.
5. Initial fluorescence readout (t=0) at 340/450 nm was measured using a ViewLux multimodal detector (PerkinElmer, Waltham, MA).
7. Endpoint fluorescence readout (t=15) at 340/450 nm was measured 15 min after room temperature incubation.
% is scaled to controls: 0 for no effect and ±100 for the full control effect; potency is read from the fitted curve at half-maximal effect.

Chain of Glutathione peroxidase 1 (Homo sapiens) (P07203 whole entry, looked up): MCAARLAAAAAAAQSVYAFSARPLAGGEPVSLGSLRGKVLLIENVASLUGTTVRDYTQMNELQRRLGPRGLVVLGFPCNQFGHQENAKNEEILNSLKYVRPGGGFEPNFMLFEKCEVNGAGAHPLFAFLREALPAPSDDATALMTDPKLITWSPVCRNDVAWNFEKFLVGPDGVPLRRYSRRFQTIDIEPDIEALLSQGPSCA

Structure (SMILES) | activity, negative = inhibition | outcome | Potency
CN(c1ccccc1CNc1nc(Nc2ccc3c(c2)CC(=O)N3)ncc1C(F)(F)F)S(C)(=O)=O | -6.94% | – | –
C=C(C(=O)O)C1CCC2(C)CCC(O)C(=C)C2C1 (stereo not given) | -0.485% | – | –
C[C@@H]1O[C@@H](O[C@H]2[C@H](O[C@H]3CC[C@@]4(C)C(CC[C@]5(C)C4C=C[C@]46OC[C@@]7(CCC(C)(C)C[C@H]74)[C@@H](O)C[C@]65C)[C@]3(C)CO)O[C@H](CO)[C@@H](O)[C@@H]2O[C@@H]2O[C@H](CO)[C@@H](O[C@@H]3O[C@@H](C)[C@H](O)[C@@H](O)[C@H]3O)[C@H](O)[C@H]2O)[C@H](O)[C@H](O)[C@H]1O (stereo not given in full) | -10.1% [at 15.3 µM] | – | –
Cc1ccc(S(=O)(=O)n2ccc(-c3c(-c4ccc(Cl)cc4)noc3C)n2)cc1 | – | inactive | –
C[C@@H]1O[C@@H](O[C@H]2[C@@H]3C=CO[C@@H](O[C@@H]4O[C@H](CO)[C@@H](O)[C@H](O)[C@H]4O)[C@@H]3[C@@]3(CO)O[C@@H]23)[C@H](OC(=O)/C=C/c2ccccc2)[C@H](O)[C@H]1O | 4.41% [at 15.3 µM] | – | –
CC1(O)CC(O)C2(O)C=COC(O[C@@H]3O[C@H](CO)[C@@H](O)[C@H](O)[C@H]3O)C12 (stereo not given in full) | -12.5% [at 27.7 µM] | – | –
N#Cc1c(Oc2ccc(F)c(NC(=O)Cc3cccc(C(F)(F)F)c3)c2)ccc2nc(NC(=O)C3CC3)sc12 | -16.8% | – | –
COC(=O)C12C(=O)C(C)=C(O)C1(C)C(C)=CC1C3(CO)CCC(O)C(C)(C)C3CCC12C (stereo not given) | -15% [at 27.7 µM] | – | –
CC[C@@H](O)C[C@@H]1C(C)=C[C@@H]2CCCC[C@@H]2[C@@]1(C)C(=O)O | -14.6% | – | –
CC1(C)CCC2(C(=O)OC3OC(CO)C(O)C(O)C3O)CCC3(C)C(=CCC4C5(C)CCC(OC6OC(C(=O)O)C(OC7OC(CO)C(O)C(O)C7O)C(OC7OC(CO)C(O)C(O)C7O)C6O)C(C)(C)C5CCC43C)C2C1 (stereo not given) | -12.7% [at 15.3 µM] | – | –
CC(C)C(CO)Nc1nc(Nc2cc(N)cc(Cl)c2)c2ncn(C(C)C)c2n1 (stereo not given) | -9.77% | – | –
CCN(CC)CCN(Cc1ccc(-c2ccc(C(F)(F)F)cc2)cc1)C(=O)Cn1c(SCc2ccc(F)cc2)nc(=O)c2c1CCC2 | -19.7% | – | –
CC1C=CC2CCCCC2C1CCC1CC(O)CC(=O)O1 (stereo not given) | -17.7% | – | –
C[C@H]1Oc2cc(cnc2N)-c2c(nn(C)c2C#N)CN(C)C(=O)c2ccc(F)cc21 | – | – | inactive
CC(C)(C)Nc1nc(Nc2ccc(C(N)=O)cc2)cc(N)c1C#N | – | – | 22.7 µM (active)
COCCN1CCN(Cc2ccc(-c3n[nH]c4c3C(=O)c3c(NC(=O)NN5CCOCC5)cccc3-4)cc2)CC1 | – | – | inactive
CC(C)=CCC(O)/C(C)=C/CO[C@@H]1O[C@H](CO)[C@@H](O)[C@H](O)[C@H]1O (stereo not given in full) | -6.93% [at 27.7 µM] | – | –
COc1ccc(CC2NCCc3c2[nH]c2ccc(C)cc32)cc1OC (stereo not given) | 3.49% | – | –
O=C1CC2(CCCC2)[C@H](O)C(=O)N1CCCCN1CCN(c2ncccn2)CC1 | -6.83% | – | –
O=C(c1cc2c(cc1F)OC(c1ccc(F)cc1)(c1ccc(Cl)cc1Cl)O2)N1CCOCC1 (stereo not given) | – | inactive | –

Structure (SMILES) | activity, negative = inhibition | outcome | Potency
C/C(=C/CO)CC[C@@H]1[C@@](C)(O)CCC2C(C)(C)CCC[C@]21C (stereo not given in full) | 4.29% [at 27.7 µM] | – | –
C[C@@H]1O[C@@H](O[C@H]2[C@H](O[C@H]3[C@H](O)[C@@H](C(=O)O)O[C@@H](O[C@H]4CC[C@@]5(C)C(CC[C@]6(C)C5CC[C@]57OC[C@@]8(CCC(C)(C)CC85)[C@H](O)C[C@]76C)C4(C)C)[C@@H]3O[C@@H]3O[C@H](CO)[C@@H](O[C@@H]4OC[C@@H](O)[C@H](O)[C@H]4O)[C@H](O)[C@H]3O)O[C@H](CO)[C@H](O)[C@@H]2O)[C@H](O)[C@H](O)[C@H]1O (stereo not given in full) | – | inactive [at 9.52 µM] | –
C[C@@H]1O[C@@H](O[C@@H]2[C@@H](O)[C@@H](O[C@]3(CO)O[C@H](CO)[C@@H](O)[C@@H]3OC(=O)/C=C/c3ccc(O)cc3)O[C@H](CO)[C@H]2OC(=O)/C=C/c2ccc(O)cc2)[C@H](O)[C@H](O)[C@H]1O[C@@H]1O[C@@H](C)[C@H](O[C@@H]2OC[C@](O)(CO)[C@H]2O)[C@@H](O)[C@H]1O | -8.18% [at 15.3 µM] | – | –
CC(C)=CCC/C(C)=C/CC/C(C)=C/COC1OC(COC2OCC(OC3OCC(O)C(O)C3O)C(O)C2O)C(O)C(OC2OC(C)C(OC3OC(C)C(OC4OCC(OC5OC(C)C(O)C(O)C5O)C(O)C4O)C(O)C3O)C(O)C2O)C1O (stereo not given) | 1.32% [at 9.52 µM] | – | –
C[C@H]1C(=O)N2c3ccccc3[C@@]3(O)C[C@@H]4C(=O)N[C@](C)(c5nc6ccccc6c(=O)n54)N1[C@@H]23 | -22.9% [at 27.7 µM] | – | –
C=C1CCCC2(C)CC3(OC)OC(=O)C(C)=C3CC12 (stereo not given) | -14.2% | – | –
C=C1C[C@]23C[C@H]1CC[C@H]2[C@]1(C)CCC[C@@](C)(C(=O)O)[C@H]1[C@@H]3C(=O)O | -24% [at 27.7 µM] | – | –
OC[C@H]1O[C@@H](OCCc2ccccc2)[C@H](O[C@@H]2OC[C@](O)(CO)[C@H]2O)[C@@H](O)[C@@H]1O | – | inactive [at 27.7 µM] | –
CC1(CCOC2OC(CO)C(O)C(O)C2O)CCC23OC2(C1)C(O)CC1C(C)(C(=O)O)CCCC13C (stereo not given) | 3.53% [at 27.7 µM] | – | –
CO/N=C(/C(=O)N[C@@H]1C(=O)N2C(C(=O)O)=C(Cn3ccc(=N)n3CCO)CS[C@H]12)c1csc(N)n1 | – | – | 8.06 µM (active)
O=C(N/N=C/c1ccc(O)c(O)c1)c1cc2ccccc2cc1O | – | inactive [at 15.3 µM] | –
CC1(C)CCCC2(C)C1CC(=O)C13CC(CCC12)C(O)(CO)C3 (stereo not given) | – | inactive [at 27.7 µM] | –
Cc1ccc(NC(=O)Nc2cc(C(F)(F)F)ccc2F)cc1Nc1ccc2c(c1)NC(=O)/C2=C\c1ccc[nH]1 | – | – | inactive
CC(C)CC1NC(=O)C2CC3(O)c4ccccc4NC3N2C1=O (stereo not given) | -7.19% [at 27.7 µM] | – | –
CC/C=C\CC1C(=O)C=CC1(CCCCCCCC(=O)O)OC(C)=O (stereo not given) | 3.66% [at 27.7 µM] | – | –
CO[C@@H](C)Cn1c(=O)n(C)c2cnc3ccc(-c4cncc(C(C)(C)O)c4)cc3c21 | – | inactive | –
CC(C)(C)c1ccc(S(=O)(=O)Nc2ccc(Cl)cc2C(=O)c2cc[n+]([O-])cc2)cc1 | -11.4% | – | –
CC(C)CC(=O)O[C@@H]1OC=C(CO[C@@H]2O[C@H](CO)[C@@H](O)[C@H](O)[C@H]2O)[C@H]2[C@@H]3O[C@H]3[C@@](O)(CO)[C@@H]12 | 3.53% [at 27.7 µM] | – | –
C=C1C[C@]23C[C@H]1CC[C@H]2C1=C[C@H]2OC(=O)[C@@](C)([C@H]1[C@@H]3C(=O)O)[C@H]2O | -2.74% [at 27.7 µM] | – | –
CC1(C)CC[C@]2(C(=O)O)[C@H](O)C[C@]3(C)C(=CCC4[C@@]5(C)CC[C@H](O[C@@H]6O[C@H](CO[C@@H]7OC[C@H](O)[C@H](O)[C@H]7O[C@@H]7OC[C@@H](O)[C@H](O)[C@H]7O)[C@@H](O)[C@H](O)[C@H]6O[C@@H]6O[C@H](CO)[C@@H](O)[C@H](O)[C@H]6O)C(C)(C)C5CC[C@]43C)[C@@H]2C1 (stereo not given in full) | -2.55% [at 15.3 µM] | – | –
